# Measured values taken from ChEMBL document CHEMBL4513216, “Probing the Open Global Health Chemical Diversity Library for Multistage-Active Starting Points for Next-Generation Antimalarials” (ACS Infect Dis, 2020).
# The whole screen tested about 69,000 compounds, of which about 8,600 (12%) showed an effect of 50% or more. Only a selection was taken, and strong results are over-represented in it overall.
# System: Plasmodium berghei
# Assay: Screen against P. berghei liver stage (PbLuc), transformed with Luciferase, at 10uM
# Assay type: functional, HepG2
# Settings: tested at 10 uM
row,SMILES,INHIBITION
1,NC(=O)CN1C[C@@H](c2ccccc2F)[C@@]2(CCCCC(=O)N2)C1,21.95%
2,Cc1nnc(N2CCNCC2)c(C(N)=O)c1C,41.5%
3,COCC1CN(C(=O)Cc2ccccn2)Cc2c1cnn2CC1CC1 (centres undefined),15.9%
4,Cc1nn2cnnc2c(C)c1CCC(=O)Nc1nnc(C(C)C)s1,-23.5%
5,Cc1cc(C(=O)N2CCOC(c3ccc(Cl)c(Cl)c3)C2)[nH]n1 (centres undefined),81%
6,COc1ccc(C(=O)N2C[C@@H](O)[C@H](NCCc3ncccc3C)C2)cc1,-15.3%
7,CCC(=O)NC(c1ccc(C)cc1)c1cccc(S(C)(=O)=O)c1 (centres undefined),34.7%
8,COCCNC(=O)Cn1cc(OCc2ccccc2F)c(=O)cc1CO,10.5%
9,CCn1ncc(Cn2cc(Cl)c(N)n2)c1C,51.5%
10,CCc1nccn1-c1nccnc1C1CCCN(C(=O)COC)C1 (centres undefined),48.4%
11,O=C(C1CCCCC1)N1CCC2(CC1)CNCc1ccccc12,61.5%
12,Cc1ccc(C(N)c2cccs2)cc1 (centres undefined),61.5%
13,CSCC(C)(O)CNS(=O)(=O)Cc1ccc(F)cc1 (centres undefined),33.7%
14,CCC(CC)c1nnc(NC(=O)N2CCC(C(N)=O)CC2)s1,12.6%
15,COCCN1CCC2(CC1)CC(NCc1cncn1C)c1ccccc12 (centres undefined),54.1%
16,CCc1nc(CN2CCCC(NCc3cnc(C)s3)C2)no1 (centres undefined),15.3%
17,CC(=O)N1CCCC2(C1)CN(c1ncc(C)cn1)CCO2 (centres undefined),-5.63%
18,Cc1nc(CN2C[C@@H]3CN(c4ncccn4)C[C@@H]3C2=O)cs1,-12.1%
19,Cc1cccc(Oc2ccccc2CNC(=O)C2CCNC(=O)C2)c1 (centres undefined),-33.7%
20,Cc1cc(C)n(CCCn2cncc2-c2ccc3c(c2)CC(C)N3C)n1 (centres undefined),42.6%
21,CN(Cc1cccc(OC(F)(F)F)c1)Cc1cnn(C)c1,-6.51%
22,CSC(C)CCN(Cc1ccccn1)Cc1sccc1C (centres undefined),62.9%
23,CC(C)(C)NC(=O)CNC(=O)Nc1cc(-c2ccccc2)ns1,26%

row,SMILES,INHIBITION
1,Cc1cc(CNC2CCc3nc(C(C)C)nn3C2)on1 (centres undefined),11.3%
2,N#Cc1cccc(S(=O)(=O)NC(=O)c2csc(-c3ccco3)n2)c1,24.3%
3,CCc1ocnc1C(=O)N1CCCC1c1noc(C2CC2)n1 (centres undefined),34.2%
4,Cc1sc2ncnc(N3CCCC3Cn3cccn3)c2c1C (centres undefined),-53%
5,Cc1nc2c(N(CCC(N)=O)CCc3ccccc3)ncnc2o1,19.2%
6,CC[C@@H]1N(Cc2cc(OC)cc(OC)c2)CCC[C@]12CCC(=O)N2C,-54.1%
7,COC(=O)c1cccc(C(=O)N2CCN(c3cc(C)ccc3C)CC2)n1,-19.4%
8,O=C(C1CC1)N1Cc2[nH]nc(COCc3cccnc3)c2C1,11.6%
9,CN1CC(=O)N(c2cccc(F)c2)CC12CCN(S(=O)(=O)C1CC1)C2 (centres undefined),5.44%
10,CC1CN(C)c2ccccc2CN1C(=O)NCc1ccon1 (centres undefined),4.6%
11,COc1ccc(C(C(=O)O)N(C)CCN2CCOCC2)c(C)c1 (centres undefined),22.5%
12,Cc1nnc2ccc(N3CCC4(CCOC4)C3)nn12 (centres undefined),9%
13,CC1COCCN1Cc1nc(-c2cccc(C(F)(F)F)c2)no1 (centres undefined),9.54%
14,COc1cccc(CN2CCc3nc4ccsc4c(=O)n3CC2)c1,54.4%
15,Cc1sc(NC(=O)CN(C)CCOc2cccc(F)c2)c(C)c1C,9.14%
16,CCc1nnc2n1CCN(C(=O)c1ccccc1OCC1CC1)C2,7.21%
17,COc1nccnc1N1CCCC2(C1)C(=O)N(C)c1ccccc12 (centres undefined),-60.7%
18,c1ccc(-c2noc(CNC3CCCN(c4cccnn4)C3)n2)nc1 (centres undefined),45.4%
19,COCCCNC(=O)c1cc(OC)c2ccoc2c1,-25.7%
20,CC1CCN(c2nc(O)cc(C3CC(=O)N(C4CCCCC4)C3)n2)CC1 (centres undefined),11.475%
21,COC(=O)C1CN(Cc2ccn(-c3ccc(F)cc3)n2)C[C@@H](C)O1 (some centres undefined),16%
22,CCc1cc(C(=O)N2CC[C@@H](c3ccc4c(c3)OCO4)[C@H](O)C2)ccn1,26.5%
23,CN1CCc2c(sc3c2C(=O)NC(C=Cc2ccccc2)N3)C1 (centres undefined),-45.3%

row,SMILES,INHIBITION
1,CN(Cc1ccccc1)CC(O)Cn1cnc2sccc2c1=O (centres undefined),10.675%
2,Cc1cccc(CN2CCCC2(C(N)=O)c2cnccn2)n1 (centres undefined),42.4%
3,CCNC(=O)NC(=O)C(C)Nc1ccccc1OCCOC (centres undefined),29.8%
4,O=C(COc1ccc2c(c1)OCO2)NCc1ccco1,31.135%
5,COc1cc(NC(=O)c2ccc(CN3CC[C@H](O)C3)cc2)cc(OC)c1,67.6%
6,CNC(=O)Cc1ccc(NC(=O)NC2(c3cccc(F)c3)CC2)cc1,9%
7,Cc1cc(C)nc(N2CCCC(c3nccn3CCCN(C)C)C2)c1 (centres undefined),17.1%
8,CC(=O)N1CCC2(CC1)c1ncc(-c3ccc(F)cc3)n1CCN2C,39.4%
9,CCC(C)(N)c1nc(=O)c(C(C)C)c(C)[nH]1 (centres undefined),24.8%
10,CCc1n[nH]c(C2CN(Cc3nnc(C4CCC4)o3)CCO2)n1 (centres undefined),9.14%
11,COCCNC(=O)NCc1cc(-c2cccs2)n(C2CCCC2)n1,43.9%
12,Cc1cnc(CNCc2cn(CCN3CCSCC3)nc2C)cn1,4.68%
13,CC1=C(C(=O)NCCc2n[nH]c3c2CCCC3)C(C)NC(=O)N1 (centres undefined),-22.3%
14,CS(=O)(=O)c1cn[nH]c1C1CCCN1C(=O)c1cccnc1 (centres undefined),24.4%
15,Cc1nccn1CCC1CCCCN1Cc1ccncc1 (centres undefined),-57.8%
16,COc1ccccc1N1CCC(N2CCOCC(CO)C2)CC1 (centres undefined),39%
17,N#Cc1ccc(F)c(CN(CC(=O)N2CCCC2)CC2CCCO2)c1 (centres undefined),-13.5%
18,Cc1ccc(CNS(=O)(=O)C=c2[nH]c(=O)n3cccc3c2=O)cc1,0%
19,Cc1cc(C)c(CCNC(=O)CN2CCCN(C(N)=O)CC2)c(C)c1,66.6%
20,CC(=O)NCCNC(=O)c1sc(-c2ccc(Cl)cc2)nc1C,-14.75%
21,CC(C)n1ccc2c(NC(=O)c3n[nH]c4c3CCC4)cccc21,76.9%
22,Cc1cnn(CCCNCc2csc(COc3ccccc3)n2)c1,30.2%
23,Cc1ccc(-c2nc(CNCCn3cccn3)cs2)o1,10.8%
